40 compounds from PubChem BioAssay AID1569 (National Center for Advancing Translational Sciences (NCATS), 2009) can be followed below.

Inconclusive results are not listed. Activity calls are given as the source filed them. The call rests on the fitted dose curve; in most records, active means well fitted inhibition curve with a large enough effect; inconclusive means small, poorly fitted or top-dose-only effect, or effect the other way, or another doubt; inactive means no such curve, though single readings can be large or run the other way.
Potency means the concentration at half of the fitted maximal effect.

The nature of the experiment: Confirmation Concentration-Response Assay for lipid storage modulators. Further: nearly all actives have a fitted effect of over 80% in size. Particulars: Drosophila S3 cells, lipid droplet BODIPY/CellTracker ratio, 18-24 h; series mostly up to 46.1 µM. From the text:
NIH Molecular Libraries Probe Production Centers Network [MLPCN] NIH Chemical Genomics Center [NCGC] MLPCN Grant: 1 R03 MH085686-01 Assay Submitter (PI): Beller, Mathias; Max-Planck-Institut fur Biophysikalische Chemie NCGC Assay Overview: Storing lipids as a reservoir for energy or the anabolism of elementary metabolites is a common feature of probably all cells and is conserved from bacteria to humans. The universal cellular lipid storage organelle is the so-called lipid storage droplet (LD). Although ubiquitous, LDs share a simple structure composed of a hydrophobic core that harbors the storage lipids, which is shielded by a droplet-specific phospholipid monolayer to which proteins are attached. The current model of LD biogenesis involves an incorporation of the lipid core into the membrane leaflets of the endoplasmic reticulum (ER) followed by a subsequent budding-like maturation of a LD, which ultimately pinches off. Once released, LD volume can increase by localized lipogenesis or fusion of existing droplets. Storage lipids are re-mobilized enzymatically by lipase activity. Lipase regulation in the adipocyte is heavily studied and involves multiple components including catecholamine signaling, the LD-associated proteins Perilipin and comparative gene identification-58 (CGI-58) and at least two lipases named hormone sensitive lipase (HSL) and adipocyte triglyceride lipase (ATGL). LD regulation outside of the adipocyte is poorly understood and only few components are known. However, there is an urgent need to learn more about ectopic fat depots as mislocalized storage of lipids, for example in the liver or muscle, is an eminent health problem associated with insulin resistance or the metabolic syndrome. We developed a laser-scanning cytometer assay to enable 1,536-well screening and combined the results of the small molecules screen with an RNAi database based on lipid storage. Exo1 identified in the primary screen (AID 1519) and several analogs were measured in the lipid storage assay as 24-point concentration-response curves to confirm potency and SAR.
We dispensed 4 uL of cells at 1.25 x 10^6 cells/mL into LoBase Aurora COC 1,536-well plates (black walled, clear bottom) with a bottle-valve solenoid-based dispenser (Aurora) to obtain 5,000 cells/well. Triacsin C (Sigma-Aldrich T-4540), an inhibitor of long-chain fatty acyl CoA synthetase that blocks synthesis of triglycerides, was used as a positive control for lipid under-storage. A total of 23 nL of compound solution of different concentrations were transferred to the assay plates using a Kalypsys pin tool equipped with a 1,536-pin array containing 10-nL slotted pins (FP1S10, 0.457-mm diameter, 50.8 mm long; V&P Scientific). One microliter of oleic acid (400 uM) was added, and the plate was lidded with stainless steel rubber gasket lined lids containing pinholes. After 18-24 h incubation at 24 degree Celsius and 95% humidity, 4 uL of the dyes BODIPY 493/503 (Molecular Probes) and the Cell Tracker Red CMTPX dye (Molecular Probes) were added to the wells to stain lipid droplets and enumerate cell number, respectively. Fluorescence was detected by excitation of the fluorophores with a 488-nm laser on an Acumen Explorer (TTP Lab Tech). The total intensity in channel 1 (500-530 nm) reflected lipid droplet accumulation. Cells were detected using channel 3 (575- 640 nm) with 5-um width and 100-um depth filters. The ratio of the total intensity in PMT channel 1 over total intensity of channel 3 was also calculated. Percent activity was computed relative to an internal control (100% inhibited lipid droplet deposition due to the presence of 20 uM Triacsin C), which was added to 32 wells/plate.
With `CCOc1ccc(CCNC(=O)CN2CCN(Cc3ccccc3C)C2=O)cc1OCC`, the Potency result is “inactive”.
With `CCOC(=O)C1CCN(C(=O)C2(NC(=O)Nc3ccccc3Cl)CCCCC2)CC1` the figure was 628 nM (active); with `O=C(O[C@H]1[C@H](Cc2ccccc2)NS(=O)(=O)[C@H]2C[C@@H]3C=C[C@]12O3)c1ccc([N+](=O)[O-])cc1`, 28100 nM (active).
As for `COc1ccc(CCNC(=O)COc2ccc(S(=O)(=O)NC3CCCCC3)cc2Cl)cc1OC`, the figure is 3970 nM (active); as for `COc1ccc2oc(C(=O)OCC(=O)NCCc3ccc(S(N)(=O)=O)cc3)c(C)c2c1`, 4990 nM (active).
As for `OC1(c2cccc(C(F)(F)F)c2)CCN(c2ncnc3c2[nH]c2ccc(F)cc23)CC1`, the figure is 7910 nM (active).
For `CCOc1ccc(CCNC(=O)COC(=O)c2cccs2)cc1OCC`, the Potency was 3150 nM (active).
As for `Cn1nc(CC(=O)Nc2ccc(N3CCN(C(=O)OC(C)(C)C)CC3)cc2)c2ccccc2c1=O`, the figure is 1770 nM (active).
As to `O=C(Nc1ccc(Cl)c(Cl)c1)Nc1ccc(Br)cc1F`, the Potency was 8880 nM (active).
As for `COc1ccc(/C=C(\NC(=O)c2cccs2)C(=O)Nc2ccccc2C)cc1OC`, the figure is 177 nM (active); as for `CCCCCCCCCC[n+]1cccc2c3ccccc3ccc21`, 1770 nM (active); as for `CCCCCCCCCCCCCCCC[n+]1cccc2ccccc21`, 1220 nM (active).
As for `COc1ccc(CCNC(=O)CSc2ccc3ccccc3c2)cc1OC`, the figure is 1410 nM (active); as for `COc1ccc(CCn2ccc(O)c(Cc3ccc(Cl)cc3)c2=O)cc1OC`, 315 nM (active); as for `COc1ccc(N=Nc2nc(-c3ccccc3)c(-c3ccccc3)[nH]2)cc1`, 2500 nM (active).
With `COc1cccc(-n2nnnc2SCC(=O)NCCc2ccc(OC)c(OC)c2)c1` the entry was “inactive”; with `COC(=O)c1cc(C)sc1NC(=O)C1CC(=O)NN1Cc1ccccc1` (stereo not given), 1410 nM (active).
Regarding `CSCC(=O)NC1CCCc2c1cnn2-c1cc(F)cc(F)c1` (stereo not given), the Potency was 2500 nM (active).
With `CCn1c(COc2ccc(Cl)cc2)nnc1SCC(=O)Nc1ccc2c(c1)OCCO2` the figure was 11200 nM (active); with `CC(=O)Nc1cccc(C(=O)NC2CCCc3c2cnn3-c2ccccc2F)c1` (stereo not given), 14100 nM (active); with `O=C(NC1CCCc2c1cnn2-c1ccc(F)cc1F)c1ccccn1` (stereo not given), 11.2 nM (active).
With `COc1ccc(NC(=O)NC2(C(=O)N3CCN4CCCC4C3)CCCCC2)cc1` (stereo not given) the entry was “inactive”.
As for `COc1ccc(CCNC(=O)CCc2ccc(S(=O)(=O)NC(C)C)cc2)cc1OC`, the entry is “inactive”.
Turning to `CCOc1ccc(CCNC(=O)COC(=O)COc2ccc(Br)cc2)cc1OCC`, the Potency entry was “inactive”.
As for `COc1c(C)cc(C(=O)C2CCCN(C(=O)c3ccc4[nH]ccc4c3)C2)cc1C` (stereo not given), the figure is 17300 nM (active); as for `Cc1cc(C(=O)O[C@H]2[C@H](Cc3ccccc3)NS(=O)(=O)[C@H]3C[C@@H]4C=C[C@]23O4)ccc1[N+](=O)[O-]`, “inactive”; as for `CCOC(=O)C1CCN(C(=O)C2(NC(=O)Nc3cccc(F)c3)CCCCC2)CC1`, 3970 nM (active).
For `COc1ccc(CCNC(=O)CCCn2nc(C)n3ccnc3c2=O)cc1OC`, the Potency entry was “inactive”.
With `CCC(C)(C)NC(=O)C(c1cccn1C)N(Cc1ccc(OC)cc1)C(=O)Cn1nnc2ccccc21` (stereo not given) the figure was 2500 nM (active); with `Cc1sc2ncnc(NCC3COc4ccccc4O3)c2c1C` (stereo not given), 1990 nM (active); with `Cc1ccc(S(=O)(=O)NCCC2=CCCCC2)cc1C(N)=O`, 22300 nM (active).
With `COc1ccc(CCNC(=O)Cn2nnc(-c3ccc(N4CCOCC4)cc3)n2)cc1OC` the figure was 44.5 nM (active).
With `COc1ccc(CCNC(=O)CC2SC(N)=NC2=O)cc1OC` (stereo not given) the entry was “inactive”.
As to `Cc1ccccc1C(=O)N1CCC(C(=O)Nc2ccc(S(=O)(=O)N3CCCCC3)cc2)CC1`, the Potency entry was “inactive”.
With `CCOc1ccc(CCNC(=O)c2cc3sccc3n2CC)cc1OCC`, the Potency is 199 nM (active).
Turning to `COc1ccccc1C(=O)O[C@H]1[C@H](Cc2ccccc2)NS(=O)(=O)[C@H]2C[C@@H]3C=C[C@]12O3`, the Potency was 8880 nM (active).
As for `S=C(Nc1cc(Cl)ccc1Oc1ccccc1)N1CCN(c2ccccn2)CC1`, the figure is 2500 nM (active).
Regarding `COc1ccc(CCNC(=O)CCCCCNc2nc(=S)[nH]c3ccccc23)cc1OC`, the Potency is 2500 nM (active).
As to `CCOc1ccc(CCNC(=O)CSCc2ccc(C)cc2)cc1OCC`, the Potency result was “inactive”.
In the case of `Cc1cc(C)c(Cc2c(C)nc3c(C(=O)NCc4ccco4)cnn3c2C)c(C)c1`, the Potency was 7050 nM (active).
